Source: PubChem (National Center for Advancing Translational Sciences (NCATS))
NS1 inh = blocks influenza NS1 protein function. Potency, µM (series often up to 46.1 µM). 270,000 tested, 0.4% active; calls by dose curve; note: actives are rising curves; nearly all actives have a fitted effect of over 50% in size
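Recovery from NS1-induced slow growth read by OD600 in budding yeast switched to galactose assay medium (pH 6.0, -URA) at 1:100 dilution. Compound 23 nl per well; the matching strain lacking NS1 serves as control.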
HCV inh = inhibitors of hepatitis C virus infection; Huh7.5.1 HCVcc-Cre infection, luciferase reporter, 44 h; Potency, µM (highest dose often 41.8 µM), hits mostly inhibitors; 340,000 tested, 3.4% active; AID 651820
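A cell-based infection assay in which seeded cells (1,000 per well) receive test compound after 4 h, are inoculated with HCVcc-Cre at approximately 0.5 moi, and are incubated 44 h before luminescence detection.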
Pf growth 96h = inhibits malaria parasite growth, 96 h | P. falciparum luciferase reporter growth, 96 h | Potency, µM (series often up to 28.7 µM), most hits filed as inhibitors | 320,000 tested, 6.9% active | AID 504834
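Delayed-death screen, second-generation endpoint: infected erythrocytes, 2% hematocrit, 0.05% parasitemia final; 96 hours at 37 C, 5% CO2; luciferase detection reagent; luminescence decrease equals reduced growth.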
Pf growth 48h = inhibits P. falciparum growth in the first generation, 48 h; P. falciparum luciferase growth in erythrocytes, 48 h; Potency, µM (series often up to 28.7 µM), most hits filed as inhibitors; 310,000 tested, 5.9% active; AID 504832
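Luciferase-expressing parasites in RBCs, 2% Hct / 0.1% parasitemia final; RPMI 1640 + 0.5% Albumax; 37 C, 5% CO2, one generation; luminescence read-out, lower signal = inhibition.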
VACV Venus inh = inhibitors of vaccinia virus (Venus reporter); Vaccinia virus Venus reporter expression, fluorescence; Potency, µM (doses to about 36.5 µM), usual class: inhibitors; 330,000 tested, 0.46% active; AID 720580; calls by dose curve; tested in A549 cells; note: nearly all actives have a fitted effect of over 30% in size
VACV mCherry inh = inhibitors of vaccinia virus infection (mCherry reporter signal). Potency, µM (series often up to 36.5 µM), hits mostly inhibitors. Vaccinia virus mCherry reporter infection, fluorescence. 310,000 tested, 0.63% active; calls by dose curve; tested in A549 cells; note: nearly all actives have a fitted effect of over 35% in size
Hits are given with their value; n = inactive; u = inconclusive; x = no result given; [ ] = another dose, or the depositor's remark. A selection: hits, their analogues and other compounds. The true share with any hit is near 11%. Unless noted, calls come from the whole dose curve; as a rule, active = well fitted inhibition curve with a large enough effect; inconclusive = small, poorly fitted or top-dose-only effect, or another doubt; inactive = no such curve, though single readings can be large or run the other way.

SMILES | NS1 inh | HCV inh | Pf growth 96h | Pf growth 48h | VACV Venus inh | VACV mCherry inh
Cc1ccc(OCC(O)Cn2c(=N)n(CCN3CCCCC3)c3ccccc32)cc1 (configuration not stated) | n | 2.5µM | n[5.75 µM] | 3.7µM | n | n
CCC(CO)Oc1cc(NCc2cccc(OC)c2)c2ncn(C(C)C)c2c1 (configuration not stated) | x | 2µM | x | x | n | n
CCOC(=O)[C@H]1[C@H]2COc3ccc(Cl)cc3[C@@H]2N2C(=O)CN(Cc3ccc(Cl)cc3)C(=O)[C@@]12C | x | n | u | 15µM | n | n
CC1CC(=O)c2cnc(NCc3ccco3)nc2C1 (configuration not stated) | n | n | u | n | n | n
C/C(=N\Nc1cc(N2CCCCC2)nc(C)n1)c1ccc(Br)cc1 | n | 11.2µM | n | 3.7µM | x | x
CN1C=C/C(=C\c2cc[n+](C)c3ccccc23)c2ccccc21 | x | 4.47µM | 11.7µM | u | x | x
CCOC(=O)c1ccccc1NC(=O)CSc1nnc(COc2ccccc2C)n1C | n | u | u | 13µM | x | x
COc1ccc(S(=O)(=O)N2CCCC(C(=O)NCc3ccc4c(c3)OCO4)C2)cc1 (configuration not stated) | n | n | n | 2.1µM | n | n
Cc1ccc(C2NC(=O)c3c(sc4c3CCN(C)C4)N2)s1 (configuration not stated) | n | n | u | n | n | n
Cc1cc(C)nc(/N=C(\N)Nc2ccc(S(=O)(=O)O)cc2)n1 | x | n | n | n | n | n
O=C(N/N=C/c1cc(Cl)ccc1O)c1cccnc1 | n | 5µM | u | 3.3µM | u | u
N#Cc1cc(Sc2ccccn2)c([N+](=O)[O-])cc1C#N | x | n | n | 3.7µM | n | n
CC(=O)Nc1ccc(S(=O)(=O)Oc2ccc(/C=N/NC(=O)c3ccc(Cl)cc3)cc2)cc1 | n | 3.98µM | u | 13.1µM | n | u
CN(C)C(CNC1CC(C)(C)NC(C)(C)C1)c1cccc(F)c1 (configuration not stated) | n | n | n | u | n | n
COc1cc2c(cc1OC)C(COc1ccc(C(C)C)cc1)NCC2 (configuration not stated) | n | n | 12µM | u | x | x
Cc1nn(-c2ccc(F)cc2)c(-n2cccc2)c1C(=O)N1CCCCC1C (configuration not stated) | x | x | x | x | n | n
O=Cc1cccn1-c1cccc([N+](=O)[O-])c1 | n | n | 2.6µM | n | n | n
CC(=O)c1cccc(CN2CCC(C(=O)Nc3cccc(-c4ccn[nH]4)c3)CC2)c1 | n | 6.3µM | n | u | n | n
CCOC(=O)C1(Cc2cccc(F)c2)CCN(CC2CC2)CC1 | n | n | 15µM | n | n | n
COc1ccc(-c2[nH]ncc2CN(C)CCc2c(C)n[nH]c2C)c(F)c1 | n | n | u | n | n | n
CCN1C(=O)[C@@H]2[C@@H](c3ccc(SC4CCCCC4)c(OC)c3)N3CCC[C@@]3(C(=O)OC)[C@@H]2C1=O | x | n | u | 8.3µM | n | n
COc1ccc(/C=N/NC(=O)c2ccc(COc3cccc4cccnc34)cc2)cc1O | n | n | u | u | n | n
CC(C)(C)c1ccc(/C=C(\c2nc3ccccc3[nH]2)S(=O)(=O)c2ccccc2)cc1 | x | 11µM | x | x | u | 14µM
COc1cc(C#Cc2c(-c3cncn3C)n(C)c3ccc(-c4ccc5cc[nH]c5c4)cc23)cc(OC)c1 | x | u | x | x | n | n
OC(c1ccccc1)(c1ccccc1)c1nccn1-c1ccccc1 | x | n | x | x | n | n
SMILES | NS1 inh | HCV inh | Pf growth 96h | Pf growth 48h | VACV Venus inh | VACV mCherry inh
COc1ccc(-c2nc3ccccc3c(=O)n2CCOc2c(C)cccc2C)cc1 | n | n | n | 11.7µM | n | n
N#Cc1cc([N+](=O)[O-])ccc1NC(=O)COC(=O)C1CC2CCCC(C1)C2=O (configuration not stated) | x | n[8.37 µM] | n | n | n | n
O=S(=O)(NCCN1CCOCC1)c1cc(Cl)c(Cl)cc1Cl | n | n | 13µM | n | x | x
CCO[C@H]1OC(C(=O)NCc2ccccc2)=C[C@@H](C)[C@@H]1CCCO | n | n | n | n | n | n
Nc1nc(CSC(=S)N2CCOCC2)nc(Nc2ccccc2)n1 | n | n | n | n | n | n
Cc1cc(C)n(-c2nc(NCCO)c3c4c(sc3n2)CCCC4)n1 | n | 7.1µM | n | u | u | x
CC(C)CN(C(=O)c1nn(C)c(=O)c2ccccc12)c1nc2ccccc2s1 | n | n | x | 10µM | n | x
COc1ccc(-c2csc(C(NC(C)=O)c3cccc(F)c3)n2)cn1 (configuration not stated) | x | x | x | x | n | n
Cc1cc(/C=C2\C(=O)NC(=O)N(c3ccc(Cl)cc3)C2=O)c(C)n1C | n | n | n | n | x | x
O=C(C1CCC(Cn2c(=S)[nH]c3ccccc3c2=O)CC1)N1CCN(c2ccccn2)CC1 (configuration not stated) | x | 13µM | 12µM | n | n | n
CNC(=S)N(Cc1ccc(OC)cc1)C1CC(=O)N(c2ccc(C(=O)OC)cc2)C1=O (configuration not stated) | n | n | 5.9µM | u | x | x
COC(=O)CC1C(=O)NCCN1Cc1cn(-c2ccc(C)cc2)nc1-c1cccc(C)c1 (configuration not stated) | n | n | 10.4µM | u | n | n
COc1cccc(C2CC(c3ccccc3)=NN2S(=O)(=O)c2ccc(C)cc2)c1OC (configuration not stated) | x | u | u | u | n | u
COc1ccc(-c2[nH]ncc2CNC(C)Cc2cccc(C)n2)cc1F (configuration not stated) | n | n | n | n | n | n
COc1ccc(CNC(=O)C(C)N(Cc2ccccc2OC)C(=O)c2snc(C(N)=O)c2N)cc1 (configuration not stated) | n | 10µM | n | u | n | n
CN(C)C(=O)CSc1nc(SCC(=O)N(C)C)n(-c2ccccc2)n1 | n | n | n | n | n | n
Cc1cccc(C(=O)Nc2ccc(-c3nc4cc(C(C)C)ccc4o3)cc2)c1 | x | x | x | x | n | n
Cc1ccc(C(=O)N/C(=C/c2ccccc2F)C(=O)NCCCn2ccnc2)cc1 | n | n | u | n | x | x
COc1ccc2c(C)nc(Nc3nc(C)cc(=O)[nH]3)nc2c1 | n | x | x | x | x | x
COc1ccc(CCNc2nc(C)nc3c2oc2ccccc23)cc1OC | n | u | n | x | u | x
CC(C)Oc1ccccc1/C=N/NC(=O)c1ccccc1Cl | n | n | n | n | x | x
O=C1C(=O)N(Cc2ccccc2)C(c2cccc(O)c2)/C1=C(\O)c1ccc2c(c1)OCCO2 (configuration not stated) | n | n | n | n | x | x
COc1ccc(C(=O)NC2CC2)cc1OC1CCN(Cc2ccccc2)CC1 | n | n | u | n | n | n
Cc1c(C=O)c2ccccc2n1CCOc1ccccc1F | n | u | 8.3µM | u | x | x
Cc1cc(C2=NNC(=NCCc3ccccc3)SC2)c(C)n1-c1c(C)n(C)n(-c2ccccc2)c1=O | n | n | u | 6.6µM | n | n
Cc1ccc(CNC(=O)Cc2csc(Nc3nc(=S)[nH]c4ccccc34)n2)cc1 | n | x | n | n | x | x
CCc1cccc(CC)c1NC(=O)CO/N=C(\N)CC(=O)NC1CCCCC1 | x | n | n[5.75 µM] | u | n | n
CCCCn1c(-c2ccccc2)cnc1SCC(=O)NCCc1ccc(OC)c(OC)c1 | n | 11µM | n | n | n | n
COc1cc2nc(CN3CCN(S(=O)(=O)c4ccccc4C(F)(F)F)CC3)[nH]c(=O)c2cc1OC | x | n | x | x | n | n
